Screening data as filed in PubChem BioAssay.
Shown is part of a subset that was picked to be rich in hits.
Shiga toxin inh: blocks Shiga toxin action in Vero cells; 290,000 compounds, 9.2% hits; inhibition, % at 38.7 µM; Vero cells, Shiga toxin protein synthesis inhibition reporter; AID 2315; in the data active = inhibition mostly above about 28%, no sharp cut-off; inactive = mostly below about 43%; also: 0% is about no effect
MARV entry inh: inhibitors of Marburg virus binding or cell entry | AID 540276 | Marburg virus pseudotyped entry inhibition, cell reporter | Potency, µM (top dose mostly 37.8 µM), without a hit: at the top dose activity change, negative = inhibition, usual class: inhibitors | 300,000 compounds, 1.8% hits; calls by dose curve; tested in HEK293 cells; also: potency is read from the fitted curve at half-maximal effect; % is scaled to controls: 0 for no effect and ±100 for the full control effect
AMA1 RON2 block: AMA1-RON2 (P. falciparum) interaction inhibition; AlphaScreen AMA1-biotinylated RON2 peptide binding; Potency, µM (highest dose often 58.2 µM), for inactives: top-dose activity change, negative = inhibition, most hits filed as inhibitors; 360,000 compounds, 0.2% hits; AID 720542; active = well fitted inhibition curve with a large enough effect; inconclusive = small, poorly fitted or top-dose-only effect; inactive = no such curve, though single readings can be large or run the other way;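 also: potency is read from the fitted curve at half-maximal effect; 0% = vehicle wells and -100% = peptide control; nearly all actives have a fitted effect of over 45% in size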
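AMA1 (3D7) with his tag at 25 nM final met compounds first, then biotinylated RON2 peptide at 25 nM; detection used donor plus acceptor beads, 10 µg/mL apiece, read by AlphaScreen after 30 min at room temperature.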
LASV entry inh: inhibitors of Lassa virus binding or cell entry. Lassa virus pseudotype entry inhibition, cell reporter. AID 540256. Potency, µM (highest dose often 37.9 µM), for the others: at the highest dose activity change, negative = inhibition, actives largely listed as inhibitors. 300,000 compounds, 1.2% hits; calls by dose curve; tested in HEK293 cells; also: potency is read from the fitted curve at half-maximal effect; % is scaled to controls: 0 for no effect and ±100 for the full control effect; nearly all actives have a fitted effect of over 50% in size
CHX counter: counter-screen hit for Shiga toxin inhibitors, cycloheximide | 300,000 compounds, 12% hits | AID 2314 | max response, % | cell reporter, cycloheximide protein synthesis inhibition counterscreen; in the data active = max response mostly above about 13%, no sharp cut-off; inactive = mostly below about 14%; also: read at 38.3 µM for the half of the compounds with a filed dose; 0% is about no effect
The depositor's hits bear a star; u = inconclusive; x = no result given; [ ] = remark or other dose.

SMILES	Shiga toxin inh	MARV entry inh	AMA1 RON2 block	LASV entry inh	CHX counter
CN(C(=S)Nc1ccc(SC(F)F)cc1)c1ccc(O)cc1	18	u	-2%[11.6 µM]	-17%	24*
Brc1ccccc1-n1nnc(-c2ccnc3ccccc23)n1	22	x	-4%	x	19*
C/C=C/c1ccc(OCCOc2cc(C=O)ccc2OC)c(OC)c1	62*	-11%	-2%	16%	52*
C=CCSc1nnc2c(n1)OC(c1cccnc1)Nc1ccccc1-2 (stereo not given)	128*	-5%[46.1 µM]	2%	11%	27*
N#CCCOC1(C#CCN2CCCC2)CCCCC1	-11	x	26%	x	-1
CCOC(=O)Cc1csc(NC(=O)c2ccc3c(c2)OCO3)n1	40*	-4%	-1%	-12%	15*
O=C(Oc1ccccc1)N1CCCCC1	x	x	4%	x	x
COC(=O)CCSCC(=O)N1N=C(c2ccc(OC)cc2)CC1c1cccc(OC)c1OC (stereo not given)	-17	x	-15%	x	-4
Cc1cc(C(=O)N(C)CC(=O)Nc2ccccc2C(F)(F)F)c(C)o1	-4	2%	5%	0%	-3
Nc1ccc2oc(CCc3ccccc3)nc2c1	167*	u	2%	u	48*
COc1cc(/C=C(/C)[N+](=O)[O-])ccc1OCc1ccccc1Cl	28	6.5µM*	u	u	-7
CC(C)CCC(CCN1CCCC1)c1ccc2c(c1)OCO2 (stereo not given)	-8	u	-12%	-10%	-1
CN(C)c1ccc(/C(=N\O)c2ccccc2)cc1	83*	3%	-10%	-23%	35*
CCOC(=O)c1ccc(NC(=S)N(CCN2CCCCCC2)Cc2cccs2)cc1	-3	8.9µM*	-2%	u	-4
CCN(CC)S(=O)(=O)c1ccc2oc(SCc3ccc(F)cc3)nc2c1	6	u	23%	11µM*	12*
CC(C)CN1CCC(=O)N([C@H](CSc2ccc(Br)cc2)c2ccccc2)CC1	27	x	9%	x	-2
CCOC(=O)C1(CCOc2ccccc2)CCN(Cc2cccn2-c2ncccn2)CC1	-2	8.9µM*	-7%	u	-2
O=S(=O)(c1ccc(Cl)cc1)N1CCN(Cc2ccc(O)c3ncccc23)CC1	10	13µM*	-50%	u	16
CC1(C(=O)NS(=O)(=O)c2ccc(Br)cc2)CCN1C(=O)c1cccc(F)c1 (stereo not given)	x	x	-2%	x	x
CC(C)Cn1cnc2c1c(=O)n(CC(=O)NC(=O)NC(C)(C)C)c(=O)n2Cc1ccccc1	-7	0%[46.1 µM]	-1%	-14%	12
N#Cc1cc2c(nc1SCC(=O)N1CCCCC1)CCCC2	28	30%[46.1 µM]	-2%	-1%	17*
CCOc1cc(-c2ccc(OC(=O)c3ccccc3F)cc2)cc(=O)c2c(C)oc(C)c12	x	15%[46.1 µM]	x	1%[46.1 µM]	x
Cc1nn(Cc2ccc(Cl)cc2)c(C)c1NC(=O)CCCn1nc(C)c([N+](=O)[O-])c1C	-3	13µM*	10%	u	-4
O=c1[nH]c(Cc2ccccc2)nc2c1oc1ccccc12	-13	8%	-5%	-1%	4
CSCC[C@H](NC(=O)OC(C)(C)C)C(=O)N1CCC(C(=O)NCC(=O)Nc2ccc(C)cc2)CC1	-5	x	-6%	x	-1
SMILES	Shiga toxin inh	MARV entry inh	AMA1 RON2 block	LASV entry inh	CHX counter
CC(C)NC(=O)c1cc2cc(Br)ccc2oc1=O	86*	-2%	-14%	2%	30*
COc1ccc(NC(=O)CSc2ccc3c(c2)OCCO3)cc1S(N)(=O)=O	x	-1%[46.1 µM]	-6%	2%[46.1 µM]	x
COc1ccc(/C=C(\C#N)C(=O)NCC(c2ccc(F)cc2)N2CCOCC2)cc1 (stereo not given)	-11	x	-12%	x	4
C/C(=C\c1ccccc1)C(=O)NCc1ccco1	66*	x	-8%	x	36*
CCCCNC(=O)O[C@H]1C[C@@H]2CCN3C(=O)CCC(C)(C)[C@H](C1)[C@H]23	13	x	6%	x	-3
Cc1ccccc1-c1nnc(SCCC(=O)N2CCOCC2)o1	70*	u	-3%	x	23*
CCOc1ccc(NC(=O)N2CCc3ccccc3C2)cc1	58*	x	3%	x	48*
O=C(Nc1nnc(C2CC2)s1)c1cccnc1Oc1ccc(Cl)cc1	19	x	0%	x	2
COC(=O)Cc1ccc2oc(-c3cccnc3)nc2c1	88*	-13%[46.1 µM]	-17%	6%	49*
Cc1ccnc(SCC(=O)c2ccc(Br)s2)n1	37	8%[46.1 µM]	-1%	u	36*
O=C(N/N=C/c1ccccn1)c1cc(-c2cccc3ccccc23)n[nH]1	-24	4%	75%	u	13*
N#Cc1cnn2c(N)c(-c3ccc(Cl)cc3)cnc12	-5	-9%[46.1 µM]	4%	u	5
CCCC(=O)Nc1ccc(-c2ccc(NC(=O)CCC)cc2)cc1	31	1%	2%	1%	3
CCc1nnc(NS(=O)(=O)c2ccc(N/C=C\C(=O)c3ccc(C)cc3)cc2)s1	103*	11%	1%	-11%	28*
Cc1ccc(/C=C/C(=O)NCc2cccs2)cc1	139*	-2%	5%	2µM*	66*
Cc1cc(C(C)(C)C)ccc1OCCCCN1CCCC1	6	u	u	u	30*
COc1ccc(C(=O)c2c(-c3ccsc3)oc3ccc(-c4ccc(OC)cc4)cc23)cc1	x	x	-5%	x	x
COc1ccc(N2CS(=O)(=O)/C(=C/N(C)C)C2=O)cc1	75*	-1%	16%	4%	39*
Cc1ccc(OCC(=O)NNC(=O)C(C)Sc2ncnc3sc(C)c(C)c23)cc1 (stereo not given)	-6	18%	89%	-1%	-1
O=C(Nc1ccccc1C(F)(F)F)c1cc2ccccc2o1	x	x	15%	x	32*
CC(C)C1=CC(=Nc2ccc(S(N)(=O)=O)cc2)C=C(C(C)C)C1=O	-8	x	-24%	x	-4
O=c1[nH]c(=S)[nH]cc1Oc1ccccc1	x	11%[46.1 µM]	80%	0%[46.1 µM]	x
Cc1ccc(CN(C(=O)c2ccccc2F)c2ccccn2)o1	x	-15%[46.1 µM]	x	1%[46.1 µM]	x
C=C1C(=O)O[C@@H]2[C@H]3O[C@]3(C)CCC=C(C)CC[C@@H]12	x	22µM*	x	9.2µM*	x
COc1ccc(-c2nn(-c3ccccc3)cc2/C=N/N=C(N)N)cc1OC	-5	10µM*	-16%	u	-6
CCOC(=O)Cc1ccc(Nc2nc(NCc3ccccc3)nc3ccsc23)cc1	x	x	-14%	x	x
